For 61 compounds, inhibition results are on record in PubChem BioAssay AID1789 (The Scripps Research Institute Molecular Screening Center, 2009).

Where “and” joins values, the source holds several entries; their conditions need not be identical. Equal entries are not always repeated. Screen size: about 290,000 compounds; about 2,700 (0.93%) were called active. The full list was thinned out, with actives kept by preference. A number with no mark means an inactive call.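 Rule for the calls: active = inhibition above the screen-wide mean plus 3 SD, computed separately per campaign (cut at about 16% in these data); inactive = the rest.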

Usually inhibition stands for the change of the read-out against control, counted positive when it falls.

This assay concerns Heat shock protein HSP 90 (rabbit reticulocyte lysate; luciferase refolding). In words: inhibitors of HSP90 chaperone activity – cell lysate, luminescence, primary screen (AID 1789).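 Note: 0% = DMSO wells and 100% = 60 µM geldanamycin wells; inhibitors lower the luminescence because luciferase stays unfolded.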 The following applies: 3 h, at 5.6 µM, stronger effect = higher value.
Regarding `CCN(CC)CCn1c(N)c(S(=O)(=O)c2ccccc2)c2nc3ccccc3nc21`, the inhibition was 22.7% (active).
In the case of `O=C(CN1C(=O)c2ccccc2S1(=O)=O)NC1CCCCC1`, the inhibition is 0.8%.
The figure for `Cc1ccc2c(N)c(C(=O)c3ccccc3)sc2n1` is 1.67%; for `CC(C)C[C@H](NC(=O)N1CC(=O)Nc2ccccc21)C(=O)N[C@H](Cc1ccccc1)C(=O)O` it is -4.11%.
The figure for `O=c1ccc(-c2ccc(S(=O)(=O)Nc3ccccc3)o2)n[nH]1` is -6.52%; for `CCS(=O)(=O)N1CCCC(C(=O)NCc2ccc(C)cc2)C1` (stereo unspecified) it is -1.37%.
The result for `CC(C)c1cc(C(N)=O)c(NC(=O)c2cccc(COc3ccc(Br)cc3)c2)s1` reads 6%; that for `O=C(Nc1ccccc1C(=O)O)c1ccc(N2C(=O)C3CC=CCC3C2=O)cc1` (stereo unspecified), 19.6% (active).
For `O=C(OCc1ccc(Br)cc1)c1cccc(-c2nnc(-c3ccccc3)o2)c1`, the inhibition is 3.03%.
As for `Cc1nc2cc(NC(=O)Nc3cccc(F)c3)ccc2n1C`, the inhibition was 42.2% (active).
The figure for `C=CCn1c(C)cc(C(=O)CN2C(=O)c3ccccc3C2=O)c1C` is -0.12%.
The result for `O=C(Nc1ccccc1)c1ccccc1NC(=O)C(F)(F)F` reads -1.41%; that for `O=C(Nc1cccc(S(=O)(=O)Nc2ccc(Cl)cc2)c1)c1ccc2c(c1)OCCO2`, -6.31%; that for `CN(c1ccc2nc3ccccc3c(=O)n2n1)C1CCCCC1`, 85.9% (active).
The figure for `Cc1cccc(C(=O)OC(C)CN2CCN(C)CC2)c1` (stereo unspecified) is 17.2% (active); for `Cc1cc(C)cc(C(=O)OCC(=O)NCCNC(=O)COC(=O)c2cc(C)cc(C)c2)c1` it is -1.1%.
For `COc1ccc(NC(=O)/C(C#N)=C\c2cc(OC)c(OCc3ccc(C(=O)O)cc3)cc2Br)cc1`, the inhibition is -2.4%.
As to `COC(=O)C1[C@H]2SC(C)(C)C(C(=O)OC)N2C(=O)N1Cc1nc2ccccc2s1` (stereo partly specified), the inhibition was 26.1% (active).
Consider `CNC(=O)CN1C(=O)NC(c2ccccc2)(c2ccccc2)C1=O`, for which the inhibition is 3.3%.
The result for `COc1ccc(C2NC(=S)NC3=C2CCc2ccccc23)cc1OC` (stereo unspecified) reads -4.91%.
The result for `COc1ccc(C(=O)Nc2ccccc2C(=O)N/N=C/c2ccc(O)c(OC)c2)cc1` reads 89% (active); that for `CCN1CCN(Cc2nc3c(c(=O)n(C)c(=O)n3C)n2CC(=O)c2ccccc2)CC1`, 0.91%; that for `C=C(C)CNC(=O)c1ccc(OC2CCN(C(=O)COC)CC2)cc1`, 2.35%.
The result for `CC(C)CNC(=O)CC(c1ccccc1)c1c(O)ccc2ccccc12` (stereo unspecified) reads -0.94%.
For `O=C(C1CCC1)N1CCN(c2ccccc2)CC1`, the inhibition was -0.73%.
Take `CNC(=S)N/N=C/c1ccc(N2CCOCC2)s1`: the inhibition was 5.17%.
The figure for `O=c1oc(-c2ccccc2NS(=O)(=O)c2ccc(Cl)cc2)nc2ccccc12` is 0.82%.
The result for `CCN(CC)C(=O)c1sc2nc(-c3ccccc3)ccc2c1N` reads 16.5% (active); that for `COc1ccc2[nH]c(=O)c(CN(Cc3cccnc3)S(=O)(=O)c3ccccc3F)cc2c1`, 1.17%.
The result for `Cc1cccc(NC(=O)Nc2ccc3c(c2)OCO3)n1` reads -5.1%.
For the compound `CC1Cn2c(nnc2-c2cccs2)S1` (stereo unspecified), the inhibition is 27.3% (active).
The result for `CCC(C)(C)n1nnnc1C(c1ccc(OC)c(OC)c1)N1CCN(C(=O)c2ccco2)CC1` (stereo unspecified) reads -0.49%; that for `O=C(/C=C\NCC(=O)c1ccccc1)c1ccccc1`, 2.9%; that for `COc1ccc(C(C(=O)NC2CCCC2)N(CCCO)C(=O)Cn2nnc(-c3ccc(C)o3)n2)cc1` (stereo unspecified), -2.61%.
The figure for `O=C(O)c1cc2c(cc1NC(=O)c1c(F)cccc1Cl)OCCCO2` is 1.02%; for `CCN(C(=O)c1cc([N+](=O)[O-])ccc1NCc1cccnc1)c1ccccc1` it is -2.39%; for `CCOC(=O)c1nc(C)n(-c2ccc(Cl)cc2Cl)n1` it is 17.8% (active).
With `COc1cc2c(cc1OC)C(c1cccc([N+](=O)[O-])c1)=NCC2`, the inhibition was -2.48%.
The figure for `CC(C)Nc1ccc(-n2nc3ccccc3[n+]2[O-])cc1` is 20.2% (active); for `COc1ccc(N2CCN(C(=O)c3ccccc3NC(=O)C3=C(C)OCCS3)CC2)cc1` it is -2.69%.
In the case of `COc1cccc(/C=C2\C=C(c3ccc(C)cc3)OC2=O)c1OC(C)=O`, the inhibition is -2.84%.
The result for `COCCC(=O)N1CCC(Oc2ccc(C(=O)NCc3ccon3)cc2)CC1` reads -1.71%.
The figure for `CN1CCN(CCNC(=O)Nc2ccccc2[N+](=O)[O-])CC1` is -4.79%.
The result for `N/C(=N\OC(=O)c1ccc([N+](=O)[O-])cc1)c1ccccn1` reads 2.51%; that for `O=[N+]([O-])c1ccc(F)cc1Oc1nc(-c2cccnc2)nc2ccccc12`, 2.73%; that for `CCN(CC)CCNc1nc(-c2ccc(OC(F)F)cc2)c(C)s1`, 1.64%.
For `Cc1c(C(=O)N/N=C/c2ccccc2)[nH]c2c([N+](=O)[O-])cccc12`, the inhibition is 3.21%.
The figure for `CC(C)CNC(=O)/C=C/C(=O)O` is 0.58% and -0.1%; for `COc1ccc(N(CC(=O)NCC2CCCO2)C(=O)CCC(=O)Nc2nccs2)c(OC)c1` (stereo unspecified) it is 1.16%; for `O=C(COC(=O)/C=C/c1cccs1)NC1CCCCC1` it is 1.87%.
The figure for `Oc1ccc2ccccc2c1N=Nc1nccs1` is 16.9% (active); for `O=C(NC1CCCCCCC1)c1cccs1` it is -3.45%; for `COCCn1c(N)c(NCc2ccccc2)c(=O)[nH]c1=O` it is 7.03%.
Take `COc1ccc(-c2nc3cc([N+](=O)[O-])ccc3o2)cc1OC`: the inhibition is 1.87%.
The figure for `O=C(Nc1ccc(CN2CCOCC2)cc1)c1cc(Cl)ccc1Cl` is -0.42%.
The result for `Cc1cc(N=Nc2ccc3ccccc3c2)ccc1O` reads -3.33%.
The figure for `N#C/C=C\Oc1ccc(Cl)cc1N` is 19.9% (active).
In the case of `CCOCCOC(=O)C1=C(C)NC(=O)NC1c1ccc2c(c1)OCO2` (stereo unspecified), the inhibition is -3.33%.
The result for `O=C(CC(n1cncn1)C(Cl)(Cl)Cl)c1ccc([N+](=O)[O-])cc1` (stereo unspecified) reads -0.82%; that for `COC(=O)c1sc(NC(=O)c2ccc(OC)cc2OC)nc1C`, 36.3% (active).
The figure for `COc1ccc(CNC(=O)CCN2C(=O)c3ccccc3C2=O)cc1` is 3.06%.
